We go through 33 compounds from PubChem BioAssay (Tox21).

Each structure is given as a SMILES string. Values without a mark were called inactive. Records with an inconclusive call do not appear. Activity calls are given as the source filed them. Unless noted, calls come from the whole dose curve; as a rule, active = well fitted curve in the direction sought with a large enough effect in the repeat runs; inconclusive = weak or mixed curves; inactive = no such curve, though single readings can be large; an effect the other way counts as inactive or inconclusive.

Experiment [1] in a line: qHTS assay to identify small molecule antagonists of the glucocorticoid receptor (GR) signaling pathway - cell viability counter screen (AID 720693; note: nearly all actives have a fitted effect of over 55% in size). (Quantitative high-throughput screening tests each substance at several concentrations.)
The nature of experiment [2]: qHTS assay for identifying genotoxic compounds that show differential cytotoxicity against isogenic chicken DT40 cell lines with known DNA damage response pathways - wild type cell line (AID 743012). Note: nearly all actives have a fitted effect of over 60% in size. Note: potency is the fitted concentration of half-maximal effect. The method in brief: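 Parental DNA repair-proficient DT40 cells, 300 per well, were pre-incubated ~0.5 h at 37 C/5% CO2, pin-dosed with compounds in DMSO, then incubated 40 h. Viability was read as CellTiter-Glo luminescence after 30 min at room temperature.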

Experiment [3] is described as follows: qHTS assay for identifying genotoxic compounds that show differential cytotoxicity against isogenic chicken DT40 cell lines with known DNA damage response pathways - Rev3 mutant cell line (AID 743014). Note: nearly all actives have a fitted effect of over 55% in size. Note: potency is the fitted concentration of half-maximal effect.
Experiment [4] in a line: qHTS assay for identifying genotoxic compounds that show differential cytotoxicity against isogenic chicken DT40 cell lines with known DNA damage response pathways - Rad54/Ku70 mutant cell line (AID 743015). Note: nearly all actives have a fitted effect of over 60% in size. Note: potency is the fitted concentration of half-maximal effect.
The nature of experiment [5]: qHTS assay to identify small molecule antagonists of the androgen receptor (AR) signaling pathway - cell viability counter screen (AID 743033; note: nearly all actives have a fitted effect of over 45% in size).
A short description of experiment [6]: qHTS assay to identify small molecule antagonists of the androgen receptor (AR) signaling pathway using the MDA cell line - cell viability counter screen (AID 743041; note: nearly all actives have a fitted effect of over 45% in size). The essentials:
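Cells were plated at 3,000 per well and left 5 h. Compounds in DMSO were then pinned in, followed by R1881. After 16 h at 37C, CellTiter-Fluor fluorescence gave viability.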

Experiment [7] can be described thus: qHTS assay to identify small molecule antagonists of the thyroid receptor (TR) signaling pathway - cell viability counter screen (AID 743064). Note: nearly all actives have a fitted effect of over 50% in size. The essentials:
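Compounds were tested on GH3.TRE-Luc cells in the presence of T3 at 1 nM final. Following 23.5 h at 37 °C, cell viability was quantified by CellTiter-Fluor.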

Experiment [8] concerns the target Androgen receptor (Homo sapiens) (UniProt P10275). The experiment is described as follows: qHTS assay to identify small molecule antagonists of the androgen receptor (AR) signaling pathway using the MDA cell line (AID 743042; note: nearly all actives have a fitted effect of over 55% in size). The method in brief:
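Antagonist mode: compounds plus R1881 agonist added to MDA-kb2 AR-luc cells, incubated 16 h at 37C. Luciferase reporter luminescence quantified, with multiplexed CellTiter-Fluor readout for cell viability.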

For experiment [9] the target is unchanged. The experiment is described as follows: qHTS assay to identify small molecule agonists of the androgen receptor (AR) signaling pathway (AID 743036; active = well fitted activation curve with a large enough effect in the signal ratio in the repeat runs, with a control signal flat, not every such curve was filed as active; the % refers to the signal ratio). The method in brief:
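Beta-lactamase under UAS control, stably integrated in HEK293 GripTite cells, reports receptor activation. After 16 h compound treatment, cells received FRET substrate for 2 h at room temperature before fluorescence reading.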

Experiment [10] has the same target. Briefly: qHTS assay to identify small molecule agonists of the androgen receptor (AR) signaling pathway using the MDA cell line (AID 743040; note: nearly all actives have a fitted effect of over 20% in size). The essentials: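 Cells plated, 5 h at 37C/0% CO2; compound or DMSO pinned; 16 h at 37C; ONE-Glo added; luminescence measured after 30 min at room temperature. Reporter line: MDA-kb2 with MMTV-luciferase responsive to AR and GR.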

Chain of Androgen receptor (Homo sapiens) (P10275 whole entry, looked up): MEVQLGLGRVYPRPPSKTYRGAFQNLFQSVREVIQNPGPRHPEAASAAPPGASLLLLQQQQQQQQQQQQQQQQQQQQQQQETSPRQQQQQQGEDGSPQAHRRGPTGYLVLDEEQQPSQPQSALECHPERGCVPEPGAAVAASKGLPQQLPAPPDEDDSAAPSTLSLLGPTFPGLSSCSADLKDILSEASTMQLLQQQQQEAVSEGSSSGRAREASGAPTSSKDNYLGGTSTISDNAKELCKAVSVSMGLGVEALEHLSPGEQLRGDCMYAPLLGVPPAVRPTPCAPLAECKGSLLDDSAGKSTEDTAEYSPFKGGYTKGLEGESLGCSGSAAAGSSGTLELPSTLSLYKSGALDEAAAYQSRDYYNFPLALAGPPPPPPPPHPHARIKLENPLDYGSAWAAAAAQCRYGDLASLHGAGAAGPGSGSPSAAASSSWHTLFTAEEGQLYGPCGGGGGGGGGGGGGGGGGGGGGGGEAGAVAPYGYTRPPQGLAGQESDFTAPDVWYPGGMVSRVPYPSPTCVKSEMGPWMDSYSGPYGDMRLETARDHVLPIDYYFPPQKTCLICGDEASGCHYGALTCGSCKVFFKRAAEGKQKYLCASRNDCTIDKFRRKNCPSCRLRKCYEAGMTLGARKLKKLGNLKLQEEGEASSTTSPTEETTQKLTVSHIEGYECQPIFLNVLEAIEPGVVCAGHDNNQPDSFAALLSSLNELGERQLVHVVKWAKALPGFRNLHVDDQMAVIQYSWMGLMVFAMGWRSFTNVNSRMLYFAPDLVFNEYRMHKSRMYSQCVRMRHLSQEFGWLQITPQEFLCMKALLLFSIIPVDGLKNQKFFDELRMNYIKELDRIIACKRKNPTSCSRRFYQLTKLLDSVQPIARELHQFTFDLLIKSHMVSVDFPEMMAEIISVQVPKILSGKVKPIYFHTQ

Take `COc1ccc(Cl)cc1C`: the result in [1], in experiment [5] and in experiment [6] was inactive. The Potency result in [2], in experiment [3], in [4] and in [7] was “inactive” each time.

As to `CC[C@@]1(c2ccccc2)NC(=O)N(C)C1=O`, the call in experiment [1], in experiment [5] and in experiment [6] was inactive. Also, the Potency result in [2], in [3], in experiment [4] and in [7] was “inactive” throughout.

`CC(C)(C)OC(=O)c1ccccc1C(=O)O`: the compound was classed as inactive in experiment [1], in experiment [5] and in experiment [6]. Also, the Potency entry in experiment [2], in [3], in [4] and in experiment [7] was “inactive” throughout.

For the compound `CCc1ccc(CC)cc1`, the call in experiment [1], in experiment [5] and in experiment [6] was inactive. Moreover, the Potency entry in [2], in experiment [3], in [4] and in experiment [7] was “inactive” each time.

On to `N=C(N)N`, for which the call in experiment [1] and in experiment [5] was inactive. The Potency entry in experiment [2], in experiment [3], in experiment [4] and in experiment [7] was “inactive” in each case.

As to `Cc1cc(C)c(C)c(C)c1`, the call in experiment [1], in experiment [5] and in experiment [6] was inactive. In addition, the Potency result in experiment [2], in experiment [3], in experiment [4] and in experiment [7] was “inactive” each time.

For `Clc1cc(Cl)c(Cl)c(Cl)c1Cl`, the outcome in experiment [1], in experiment [5] and in experiment [6] was inactive. The Potency entry in experiment [2], in experiment [3], in experiment [4] and in experiment [7] was “inactive” in each case.

On to `CC(O)CCCCn1c(=O)c2c(ncn2C)n(C)c1=O` (stereo not drawn), for which the call in experiment [1] and in experiment [5] was inactive. The Potency entry in experiment [2], in [3], in [4] and in experiment [7] was “inactive” each time.

As to `C=C(C)C(=O)OCCCC`, the call in [1], in experiment [5] and in experiment [8] was inactive. Moreover, the Potency entry in experiment [2], in experiment [3], in experiment [4] and in [7] was “inactive” in each case.

`CNCCc1ccccn1`: the outcome in experiment [1] and in experiment [5] was inactive. The Potency entry in [2], in [3], in experiment [4] and in experiment [7] was “inactive” each time.

For `CN(C)CCc1c[nH]c2ccc(CS(=O)(=O)N3CCCC3)cc12`, the outcome in [1] and in experiment [5] was inactive. In addition, the Potency entry in experiment [2], in experiment [3], in [4] and in [7] was “inactive” each time.

On to `CCCCCCCCCCCCCCCC(=O)OC`, for which the compound was classed as inactive in [1], in experiment [5] and in experiment [6]. Further, the Potency result in experiment [2], in experiment [3], in experiment [4] and in experiment [7] was “inactive” each time.

`C=CCOC(=O)CCCCCCCC`: the outcome in experiment [1], in experiment [5] and in [6] was inactive. In addition, the Potency result in experiment [2], in experiment [3], in experiment [4] and in experiment [7] was “inactive” throughout.

For the compound `CCCc1ccc(O)c(OC)c1`, the result in experiment [1], in [5] and in experiment [6] was inactive. The Potency entry in experiment [2], in experiment [3], in experiment [4] and in experiment [7] was “inactive” in each case.

Turning to `CCCOc1ccc(C(=O)OCCN(CC)CC)cc1N`, the result in [1] and in [5] was inactive. Further, the Potency was 9.44 µM (active) in experiment [2], 6.68 µM (active) in experiment [3] and 13.3 µM (active) in [4]. For the same compound, the Potency result in experiment [7] is “inactive”.

In the case of `CC(C)(C)OC=O`, the result in experiment [1] and in [5] was inactive. Also, the Potency entry in [2], in experiment [3], in [4] and in experiment [7] was “inactive” throughout.

In the case of `CC(=O)OCC(=O)[C@@]1(O)CC[C@H]2[C@@H]3CCC4=CC(=O)C=C[C@]4(C)[C@H]3[C@@H](O)C[C@@]21C`, the call in [1], in experiment [5] and in [6] was inactive. Moreover, the Potency result in [2] and in experiment [3] was “inactive” each time.

As to `O=C1CC2(CCCC2)CC(=O)N1CCNCC1COc2ccccc2O1` (stereo not drawn), the compound was classed as inactive in experiment [1]. Also, the Potency was 21.1 µM (active) in experiment [2], 26.6 µM (active) in experiment [3] and 26.6 µM (active) in [4]. For the same compound, the Potency entry in [7] is “inactive”.

`NS(=O)(=O)c1cc2c(cc1C(F)(F)F)NCNS2(=O)=O`: the call in experiment [1] and in [6] was inactive. In addition, the Potency result in experiment [2], in [3], in [4] and in experiment [7] was “inactive” throughout.

In the case of `CN1C(CCl)Nc2cc(Cl)c(S(N)(=O)=O)cc2S1(=O)=O` (stereo not drawn), the result in experiment [1], in experiment [5] and in [6] was inactive. The Potency is 26.6 µM (active) in [2] and 29.8 µM (active) in experiment [4].

With `CC(=O)OC/C=C(/C)CCC=C(C)C`, the outcome in experiment [1], in experiment [5] and in experiment [6] was inactive. Also, the Potency result in experiment [2], in [4] and in [7] was “inactive” throughout.

Consider `N=C(N)S(=O)O`, for which the result in experiment [1] and in experiment [5] was inactive. Also, the Potency entry in experiment [2], in experiment [3], in experiment [4] and in [7] was “inactive” throughout.

As for `CCOc1ccccc1OCCN[C@H](C)Cc1ccc(OC)c(S(N)(=O)=O)c1`, the result in experiment [1] and in experiment [5] was inactive. The Potency result in experiment [2], in experiment [4] and in experiment [7] was “inactive” in each case.

With `O=S(=O)(O)c1ccc(Cl)cc1`, the outcome in experiment [1] and in experiment [5] was inactive. In addition, the Potency entry in experiment [2], in experiment [3], in experiment [4] and in [7] was “inactive” each time.

For `CCOC(=O)[C@H](CCc1ccccc1)N[C@H]1CS[C@H](c2cccs2)CN(CC(=O)O)C1=O`, the call in experiment [1], in [5], in [9], in experiment [10], in [6] and in experiment [8] was inactive. The Potency result in [2], in experiment [4] and in experiment [7] was “inactive” each time.

Regarding `O=C(O)CCC(=O)Nc1ccc(S(=O)(=O)Nc2nccs2)cc1`, the call in [1], in [5] and in experiment [6] was inactive. The Potency result in experiment [2], in experiment [4] and in [7] was “inactive” throughout.

`CC/C=C\CCCCCCCCCCOC(C)=O`: the compound was classed as inactive in [1] and in experiment [5]. The Potency result in experiment [2], in experiment [3], in experiment [4] and in experiment [7] was “inactive” throughout.

In the case of `CC(CN1CC(=O)NC(=O)C1)N1CC(=O)NC(=O)C1` (stereo not drawn), the result in experiment [1], in experiment [5], in [9], in [6] and in experiment [8] was inactive. The Potency was 4.22 µM (active) in experiment [2] and 0.596 µM (active) in [4]. Further, in experiment [7], the Potency entry is “inactive”.

Take `OCCC(F)(F)C(F)(F)C(F)(F)C(F)(F)C(F)(F)C(F)(F)F`: the outcome in experiment [1] and in experiment [5] was inactive. Also, the Potency result in experiment [2], in experiment [3], in experiment [4] and in experiment [7] was “inactive” each time.

With `CCCCCCCCCCCCCCCC/C=C/C1CC(=O)OC1=O` (stereo not drawn), the result in [1] and in experiment [5] was inactive. Besides, the Potency result in experiment [2] and in experiment [3] was “inactive” each time.

As to `O=C[C@@H](O)[C@H](O)[C@H](O)CO`, the compound was called inactive in [1], in experiment [5], in experiment [9], in experiment [10] and in experiment [8]. Besides, the Potency result in [3], in experiment [4] and in experiment [7] was “inactive” in each case.

As for `CCOC(=O)c1ccc(N(C)C)cc1`, the result in [1], in experiment [5] and in experiment [6] was inactive. In addition, the Potency entry in [2] and in experiment [4] was “inactive” in each case.

`Cc1ccc(OC(=O)CC(C)C)cc1`: the outcome in experiment [1], in experiment [5] and in [6] was inactive. Moreover, the Potency entry in experiment [2], in experiment [3] and in [7] was “inactive” each time.
